In the assay the test system is ACVR2A. To be noted: concentration: 1 μM, replicates: in singlicate; n = 1.
Regarding `CCCCc1nn2ncccc2c1-c1ccnc(NC2CC2)n1` [GW684374], the “%Inh” value was determined as 0%.
For `COC(=O)C(NC(=O)NC1CCN(c2ccnc(Nc3ccc(F)cc3)n2)C1)c1ccccc1` (stereo not shown) [GSK1379712], the “%Inh” value was found to be 0%.
`O=c1cc(N2CCOCC2)nc2n(Cc3ccccc3F)ccn12` [GSK2297428]: the “%Inh” value is 0%.
The value for `COc1cc2ncnc(Nc3cccc(Br)c3)c2cc1OC.Cl` [GI230329] was 0%; that for `CS(=O)(=O)Cc1ccc(Nc2nccc(-c3c(-c4cccc(NC(=O)C5CCCCC5)c4)nn4ncccc34)n2)cc1` [GSK350559] was 0%.
With `Cc1cnc(N)c(/C=C/c2cncc(C(=O)NCCc3ccc(Cl)cc3Cl)c2)c1.Cl` [GSK190937], the “%Inh” value came out at 0%.
The value for `CS(=O)(=O)CCNCc1nc(-c2ccc3ncnc(Nc4ccc5c(cnn5Cc5ccccc5)c4)c3c2)cs1.Cl.Cl` [GW569716] was 0%; that for `CC[C@@H]1CO[C@H](C(=O)Nc2ccccc2)CN1c1cc(-c2ccc3c(N)n[nH]c3c2)nc(NC)n1` [GSK2376236] was 0%; that for `CC(=O)c1c(C)c2cnc(Nc3ccc(N4CCNCC4)cn3)nc2n(C2CCCC2)c1=O` was 0%.
In the case of `COc1ccc(-c2coc3ccc(-c4nnc(C)o4)cc23)cc1` it was 5%.
Take `Cc1c(Cn2c(C)c(C)n3c(=O)cc(N4CCOCC4)nc23)cccc1C(F)(F)F` [GSK2328680]: the “%Inh” value is listed as 0%.
In the case of `CNc1cc(-c2ccc3c(N)n[nH]c3c2)nc(N)n1` [GSK2224810] it was 43%; in that of `Cc1ccc(NC(=O)c2ccc(Cl)cc2)cc1-c1ccc(C(=O)Nc2ccncc2)cc1` [GSK1398467], 0%; in that of `CCn1c(-c2ccccc2)nc2cnccc21` [SB-733416], 20%.
Regarding `CN1c2ccc(-c3ccc(C(N)=O)cc3)cc2-c2[nH]ncc2S1(=O)=O`, the “%Inh” value amounted to 8%.
In the case of `CS(=O)(=O)CCNCc1nc(-c2ccc3ncnc(Nc4ccc(OCc5ccccc5)c(Cl)c4)c3c2)cs1.Cl` [GW582764] it was 17%; in that of `COC(=O)c1cccc(NC(=O)NC2CCN(c3ccnc(Nc4ccc(OC)cc4)n3)C2)c1` (stereo not shown) [GSK1379746], 0%; in that of `NS(=O)(=O)c1cccc(N/C=C2\C(=O)Nc3ccc(S(=O)(=O)Cc4c(Cl)cccc4Cl)cc32)c1` [GSK398099], 0%.
`CC(=O)c1cccc(NC(=O)NC2CCN(c3ccnc(Nc4ccc(F)cc4)n3)C2)c1` (stereo not shown) [GSK1379710]: the “%Inh” value is listed as 10%.
The value for `O=C1NC(=O)C(c2ccc(Cl)cc2)=C1Nc1cccc(Cl)c1` [SB-317651] was 0%; that for `Cc1ccc(-c2nc(Nc3ccncc3)c3ccccc3n2)s1` [GSK189015] was 17%; that for `Cn1cnc2c(N)ncnc21` [SKF-97623] was 0%.
In the case of `CNc1nc(-c2ccc3c(N)n[nH]c3c2)cc(N2C[C@@H](C(=O)NC3CCCCC3)OC[C@H]2C)n1` [GSK2375584] it was 0%; in that of `O=C(Nc1n[nH]c2nc(-c3ccco3)c(Br)cc12)C1CCN(Cc2ccccc2)C1.O=C(O)[C@H](O)[C@@H](O)C(=O)O` (stereo not shown) [SB-742034], 21%; in that of `COc1ccc(Nc2nccc(NCCNC(=O)Nc3cc(C)ccc3C)n2)cc1` [GSK1379899], 2%.
The value for `CC(C)c1cc(-c2ccc3c(N)n[nH]c3c2)nc(N)n1` [GSK2250882] was 0%.
Turning to `O=C(Nc1n[nH]c2nc(-c3cccs3)c(Br)cc12)C1CCCC1` [SB-743341], the “%Inh” value is 0%.
In the case of `O=C1NC(=O)C(c2ccc(Cl)cc2)=C1Nc1ccc(O)cc1` [SB-340867] it was 0%.
Turning to `COc1ccc(Nc2nccc(N3CCC(NC(=O)C(C)c4ccc(Cl)cc4)CC3)n2)cc1` (stereo not shown) [GSK1379812], the “%Inh” value was 0%.
In the case of `CC(C)c1ccc(O)cc1Nc1ccnc2ccc(C(F)(F)F)cc12` [GW482059] it was 43%; in that of `CCn1c(-c2c(N)noc2C)nc2cnccc21` [SB-737856], 0%; in that of `COc1ccc(Nc2nccc(N3CCC(NC(=O)C(C)c4ccc(Cl)cc4)C3)n2)cc1` (stereo not shown) [GSK1379735], 0%.
The value for `O=c1cc(N2CCOCC2)nc2n(Cc3cccc(Cl)c3Cl)c3ccccc3n12` [GSK2299009] was 0%; that for `CC(=O)c1c(C)c2cnc(Nc3ccn(C)n3)nc2n(C2CCCC2)c1=O` was 0%; that for `Cc1nccc(-c2c(-c3ccc(F)cc3)ncn2CCCN2CCOCC2)n1.Cl` [SB-282975] was 53%.
The value for `COc1ccc(CSc2nnc(-c3ccc4c(c3)CCO4)o2)cc1` was 0%; that for `Cc1ccc(NC(=O)Nc2ccc(Cl)cc2)cc1-c1ccc(C(=O)Nc2ccncc2)cc1` [GSK1398472] was 0%.
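Note: KINOMEscan kinase panel screen.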
